For 19 compounds, growth inhibition results are on record in PubChem BioAssay (NCI).

The nature of test [1]: NCI Yeast Anticancer Drug Screen. Data for the rad50 strain (AID 155).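 Further: 0% = growth of vehicle-only cultures of the same strain.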 To be noted: S. cerevisiae rad50 strain growth inhibition; at 50.0 µM; stronger effect = higher value. The method, boiled down:
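Cells are treated with compound, grown, and their growth is then scored against vehicle-only cultures of the same repair-deficient yeast strain.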

Test [2] is described as follows: NCI Yeast Anticancer Drug Screen. Data for the mec2-1 strain (AID 157). Conditions: S. cerevisiae mec2-1 strain, at 50.0 µM, stronger effect = higher value. The method, boiled down:
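Mutant yeast (mec2-1) grown with compound; growth inhibition relative to vehicle control reported.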

Test [3] in a line: NCI Yeast Anticancer Drug Screen. Data for the sgs1 mgt1 strain (AID 161).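 Further: 0% = growth of cultures given vehicle only.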 Conditions: S. cerevisiae sgs1 mgt1 strain, at 50.0 µM, stronger effect = higher value. The method, boiled down: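 Percent growth inhibition was derived by comparing compound-exposed mutant yeast with vehicle-exposed cultures. The strain carries alterations in DNA damage repair.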
Test [4] in a line: NCI Yeast Anticancer Drug Screen. Data for the cln2 rad14 strain (AID 165).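 Further: 0% = growth equal to vehicle treated cultures.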 To be noted: S. cerevisiae cln2 rad14 strain, at 50.0 µM, stronger effect = higher value. The method, boiled down:
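Readout is yeast growth inhibition versus vehicle-treated controls, using a strain with cln2 and rad14 alterations exposed to compound.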

Test [5] can be described thus: NCI Yeast Anticancer Drug Screen. Data for the bub3 strain (AID 167). To be noted: S. cerevisiae bub3 mutant strain, at 50.0 µM, stronger effect = higher value. The method, boiled down:
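Part of a panel of yeast mutants defective in DNA damage repair or cell cycle regulation. Each strain is grown with compound, and inhibition is calculated relative to solvent-treated cultures.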

Test [6] can be described thus: NCI Yeast Anticancer Drug Screen. Data for the mlh1 rad18 strain (AID 175). To be noted: S. cerevisiae mlh1 rad18 strain growth inhibition; at 50.0 µM; stronger effect = higher value. Summed up:
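Genetically defined yeast (DNA repair-deficient) exposed to compounds; growth inhibition determined relative to vehicle.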

SMILES strings stand for the structures. Compounds without any hit were thinned out: in the full panel of roughly 79,000, 15% have a hit. A number with no mark means an inactive call. Activity calls are given as the source filed them. No stated cut-off is given here; in the data, active means growth inhibition above about 70%; inactive means the rest. Where a SMILES comes first, the peptide text is derived from it. [ ]: non-standard residue; d: D form. The star is where a group is joined. pGlu = O=C1CC[CH](C(=O)O)N1; Cbz = O=C(OCc1ccccc1)*; Aib = CC(C)(N)C(=O)O

Take `CC1(C)C(c2ccccc2)C12CCC1(C2=O)C(c2ccccc2)C1(C)C` (centres undefined): the growth inhibition in test [1] was -41.8%; in test [2] it was -27.8%; in test [3], -36%; in test [4], -6.8%; in test [5] it was -16.9%; in test [6], -52.4%.

For `CCCCCCCCCCCCCCCCCCNc1ccccc1`, the growth inhibition in test [1] is -6.15%; in test [2] it was 9.15%; in test [3], 12.2%; in test [4], -29.8%; in test [5], 1.15%; in test [6], 16.2%.

Take `O=C(O)CC(c1ccccc1)C(CC(=O)O)c1ccccc1.[NH-]C1CCCCC1[NH-].[Pt+2]` (centres undefined): the growth inhibition was 37.2% in test [1]; 7.8% in test [2]; -49.9% in test [3]; -5.55% in test [4]; -36.9% in test [5]; -5.6% in test [6].

`CCOC(=O)/C=C(/O)CC(=O)OCC.[Cu+2]`: the growth inhibition in test [1] is -11.8%; in test [2], -1.8%; in test [3] it was -5.7%; in test [4], -21%; in test [5] it was -17.1%; in test [6] it was -0.45%.

In the case of `CCc1ccc[n+](CCc2c[nH]c3ccccc23)c1`, the growth inhibition in test [1] was -13%; in test [2] it was -0.45%; in test [3], -10%; in test [4], 1.35%; in test [5], 1.35%; in test [6], -10.5%.

Regarding `CCc1cc(C)cc(CC)c1N`, the growth inhibition in test [1] was 5.45%; in test [2] it was -14.2%; in test [3], -8.55%; in test [4] it was -24.6%; in test [5], 20.9%; in test [6], 3.8%.

With `COC(=O)/C=C/c1cc2c(cc1-c1c(C(=O)O)cc(OC)c(OC)c1OC)OCO2`, the growth inhibition in test [1] was -11.2%; in test [2], -0.55%; in test [3], -18.8%; in test [4] it was -3.4%; in test [5], -28.4%; in test [6], -8.05%.

Consider `CC(=O)Nc1ccccc1/C=C\c1ccccn1`, for which the growth inhibition is -21.6% in test [1]; -9.85% in test [2]; -15.5% in test [3]; 1.25% in test [4]; -5.1% in test [5]; -11.7% in test [6].

Regarding `Clc1ccc(C(CI)c2ccccc2Cl)cc1` (centres undefined), the growth inhibition was 10.8% in test [1]; 11.3% in test [2]; 12.3% in test [3]; 13.8% in test [4]; 27.9% in test [5]; 6.05% in test [6].

Consider `COC1N(c2ccccc2)CCN1c1ccccc1`, for which the growth inhibition is 3.05% in test [1]; 6.1% in test [2]; -23.2% in test [3]; 4.75% in test [4]; 5.55% in test [5]; 8.3% in test [6].

Regarding `CCOC(=O)C(=CNC(=S)c1cccnc1)C(=O)OCC`, the growth inhibition was -23.9% in test [1]; -37.7% in test [2]; -20.9% in test [3]; -7.75% in test [4]; -10% in test [5]; -1.5% in test [6].

For the compound `O=C(OCC1OC(C2N(c3ccccc3)CCN2c2ccccc2)C(OC(=O)c2ccccc2)C1OC(=O)c1ccccc1)c1ccccc1` (centres undefined), the growth inhibition was 0.85% in test [1]; 6.5% in test [2]; -26.4% in test [3]; -7.45% in test [4]; -11.9% in test [5]; 9.7% in test [6].

In the case of `CC(NC(=O)C(Cc1cnc[nH]1)NC(=O)C1CCC(=O)N1)C(N)=O` (stereo not drawn) ([pGlu]-His-Ala-NH2; configuration not given here), the growth inhibition is -15.4% in test [1]; -75% in test [2]; -17.3% in test [3]; -21.8% in test [4]; -12.7% in test [5]; -25.9% in test [6].

For the compound `c1ccc(CC(c2cccc3ccccc23)N2CCOCC2)cc1` (centres undefined), the growth inhibition in test [1] is 22.2%; in test [2], 23.9%; in test [3], 39.7%; in test [4], -7.55%; in test [5] it was 30%; in test [6] it was 23.2%.

With `Cc1ncc([N+](=O)[O-])n1CC[N+](C)([O-])CCCCn1ccnc1[N+](=O)[O-]` (centres undefined), the growth inhibition in test [1] was 16.9%; in test [2] it was -20.6%; in test [3] it was 20.6%; in test [4] it was -41.5%; in test [5], -3.95%; in test [6], -9%.

Turning to `CC(C)(NC(=O)C(C)(C)NC(=O)OCc1ccccc1)C(=O)O` (Cbz-[Aib]-[Aib]-OH), the growth inhibition in test [1] was 6.05%; in test [2], -3.6%; in test [3] it was 3.9%; in test [4] it was 14.1%; in test [5], 0.25%; in test [6], -64.5%.

With `O=[N+]([O-])c1ccc(Cn2on2-c2ccccc2)cc1`, the growth inhibition in test [1] is 8.55%; in test [2] it was 21.1%; in test [3], 9.1%; in test [4], -16.7%; in test [5], 24.4%; in test [6] it was -23.9%.

With `CSc1ccc(NC(=S)SCc2ccc3c(c2)OCO3)cc1Cl`, the growth inhibition in test [1] was 95.7% (active); in test [2], 98.6% (active); in test [3] it was 98% (active); in test [4], 84.3% (active); in test [5] it was 97.5% (active); in test [6] it was 97.2% (active).

On to `CC1=C(CO)C(=O)O[C@@H]([C@@H](C)[C@H]2CC[C@H]3[C@@H]4C[C@@H](O)[C@@]5(O)CC=CC(=O)[C@]5(C)[C@H]4CC[C@]23C)C1`, for which the growth inhibition in test [1] was -6.5%; in test [2], -7.15%; in test [3], -17.7%; in test [4] it was -9.55%; in test [5], -36.2%; in test [6], -77.1%.
